Compound activity (PubChem BioAssay)
Sampled rows, rich in hits. Any-hit rate of the full collection: about 1.3%.
AI-2 QS modul: Vibrio harveyi AI-2 quorum sensing modulation. Vibrio harveyi JMH597 AI-2 luminescence/OD600 ratio, 9 h; stronger effect = lower value; strain lacks LuxN and CqsS sensors; 0 = neutral-control median. activity change, % at 7.5 µM. actives 0.4% (n = 300,000). AID 2094; in the data active means activity change below about -75%, passing the limit was not always enough;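 further: luminescence divided by OD600 gain over 9 h not by final OD600 alone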
Statin myotox sup: suppressors of simvastatin-induced myotoxicity in C2C12 myotubes. rescue of ATP level, % at 7.49 µM. ATP luminescence, 48 h; scaled: DMSO 0, geranylgeraniol control 100. actives 0.78% (n = 330,000);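 active means mean ATP rescue above about 67%, or every replicate alone reaching that limit, limit read from the data, passing the limit was not always enough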;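 further: myotubes were challenged with 10 µM simvastatin during compound exposure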
PGC1a acetyl inh: modulators of PGC1a acetylation | U2OS PGC1a acetylation, AlphaScreen anti-acetyl-lysine; with virally co-expressed GCN5 acetyltransferase | actives 0.17% (n = 350,000) | inhibition, % at 15.6 µM;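 active means every replicate shows inhibition of at least 40%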;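 further: 0% = neutral control wells and 100% = positive control wells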
HIF activator: HIF pathway transcriptional activation; actives 0.32% (n = 300,000); AID 1910; activation, % at 7.5 µM (by protocol); U2OS HRE-luciferase reporter, luminescence; normalized: DMSO 0%, desferrioxamine 100%;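 active means mean activation of at least 10% of the iron chelator positive control signal, with at least half of replicates also reaching 10%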
Rce1 inh: blocks yeast Ras-converting enzyme; AID 2563; calls only; actives 0.27% (n = 290,000); yeast membranes, quenched prenylated peptide cleavage fluorescence; Q03530;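 active means fall in fluorescence gain of 50% or more versus controls, with final raw signal at or below 3038400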;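 further: plate controls were neutral control wells for no effect and wells lacking membranes for full effect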
Target sequence (Q03530 whole entry, looked up): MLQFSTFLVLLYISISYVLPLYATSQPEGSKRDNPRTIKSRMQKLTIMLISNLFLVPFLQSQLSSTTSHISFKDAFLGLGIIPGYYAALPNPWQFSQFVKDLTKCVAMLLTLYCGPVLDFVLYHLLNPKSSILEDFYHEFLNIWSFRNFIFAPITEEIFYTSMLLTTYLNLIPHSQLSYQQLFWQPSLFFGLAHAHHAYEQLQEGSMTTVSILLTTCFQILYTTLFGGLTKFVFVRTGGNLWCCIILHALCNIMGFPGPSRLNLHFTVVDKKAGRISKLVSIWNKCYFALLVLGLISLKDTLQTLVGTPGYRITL
Starred values were filed as active, the others as inactive; i = inactive; / = not tested or not shown; + = active, no number.

SMILES	AI-2 QS modul	Statin myotox sup	PGC1a acetyl inh	HIF activator	Rce1 inh
CC(C)C(CCNC(=O)CC(Cc1ccccc1)c1ccco1)c1ccco1 (configuration not stated)	21	-9	3	0	i
CC(C)CC#Cc1ccc2c(c1)O[C@H](CN(C)C(=O)c1cccc(F)c1)[C@@H](C)CN([C@@H](C)CO)S2(=O)=O	/	-17	-4	/	/
COc1ccc2c3c(n(C)c2c1)[C@H](CO)N(C(=O)Cc1ccccn1)CC31CCN(CC2CCOCC2)CC1	/	/	-1	/	/
CCOC(=O)C1=C(C)N(CCCC(=O)O)C(=O)NC1c1ccccc1OS(=O)(=O)c1ccc(C)cc1 (configuration not stated)	/	-11	10	/	/
O=C1C=CCCN1C(=O)/C=C/c1cccc(C(F)(F)F)c1	/	/	78*	/	/
COC(=O)N/N=C/c1cn(Cc2ccccc2Cl)c2ccccc12	16	/	/	-1	+
Cc1cc(=O)n2ccccc2c1C#N	23	8	4	0	+
COc1cc(-c2ccccc2)nc2ccccc12	-2	95*	-21	0	i
Cc1ccccc1CSc1nnc(-c2ccco2)n1Cc1ccco1	9	/	99*	0	i
CCS(=O)(=O)c1ccc(-c2csc(-c3ccc(Cl)cc3)n2)c(Cl)c1Cl	9	103*	0	1	i
Nc1nc(-c2ccccc2)nc(-c2ccccc2O)n1	-5	13	6	3	/
Cc1cccc(S(=O)(=O)N2C[C@@H]3[C@H](c4ccccc42)[C@H](CO)N3C(=O)CC2CC2)c1	/	-12	-2	/	/
C[C@@H]1CN([C@H](C)CO)C(=O)c2cc(NS(=O)(=O)c3cccs3)ccc2O[C@H]1CN(C)Cc1ccc2c(c1)OCO2	/	37	11	/	/
CCCNC(=O)c1onc(CSc2ccc(Cl)cc2)c1C(=O)NCCC(C)C	11	75*	-15	0	i
CCOC(=O)C1=C(C)N[C@@]2(O)c3ccccc3C(=O)[C@@]12O	13	130*	3	-2	i
CCCN1[C@H](C(=O)N(C)C)[C@@H](CO)[C@@H]2Cn3c(ccc(-c4ccc(OC)cc4)c3=O)[C@@H]21	/	10	3	/	/
O=C(COC(=O)c1cnccn1)NCc1ccccc1Cl	/	7	-1	/	/
O=C(O)c1ccc(N/N=C/c2ccc3nccnc3c2)cc1	16	-32	21	-2	i
O=C(CN1CCCCC1)Nc1ccc(C(F)(F)F)cc1Cl	5	91*	-17	/	i
O=C(Cc1ccncc1)NCC[C@H]1CC[C@H](NC(=O)C2CCC2)[C@H](CO)O1	/	5	7	/	/
O=C1NC(=NCc2ccccc2)S/C1=C\c1ccccc1	20	/	/	0	i
Cc1ccc(OCCNC(=O)CCc2nc3sc4c(c3c(=O)[nH]2)CCCC4)cc1	24	6	/	45*	i
CCOC(=O)CN1C(=O)S/C(=C/c2ccc(OC)c([N+](=O)[O-])c2)C1=O	38	113*	-3	0	i
N#Cc1c(OCC(=O)c2ccccc2)nc2c(c1-c1ccco1)CCc1ccccc1-2	41	12	-11	1	+
COc1cccc(-c2nnc(SCC(=O)N3CCCc4ccccc43)o2)c1	31	98*	-3	0	/
SMILES	AI-2 QS modul	Statin myotox sup	PGC1a acetyl inh	HIF activator	Rce1 inh
O=C1CCCC(=O)N1c1ccc(O)cc1	12	/	/	0	i
Cc1ccnc(NC(c2ccccc2)c2ccc3cccnc3c2O)c1 (configuration not stated)	/	19	6	/	/
CCOC(=O)CS(=O)(=O)c1nc(-c2ccccc2)cc(C(F)(F)F)n1	39	/	58*	1	i
CO[C@@H]1CC[C@H]2CCOc3ccc(C#N)cc3C(=O)N(C)C[C@H](c3ccccc3)CC(=O)N(C)C[C@H]1O2	/	13	/	/	/
Nc1c(C(=O)Nc2ccccc2)c2nc3ccccc3nc2n1CCCN1CCOCC1	34	14	-57	0	i
Cc1ccc(S(=O)(=O)N2CC[C@@H]3[C@H]2c2cc(C#Cc4cccnc4)ccc2N(C)[C@H]3CO)cc1	/	-19	-15	/	/
